Only some compounds are listed: those with a hit (about 4.2% of all), similar ones and a draw of the others.
CCHFV vOTU inh = CCHFV vOTU protease inhibition; Pep-AMC fluorescence; inhibition, % at 11.5 µM; hit rate 0.55% among 370,000; AID 651958; in the data active = inhibition above about 30%
GDH-TPI counter-1 = counter-screen for M. tuberculosis FBA inhibitors: GDH-TPI coupled enzymes | GDH-TPI coupled enzyme counterscreen, NADH absorbance | hit rate 1.2% among 360,000 | inhibition, % at 4.8 µM | AID 588335; in the data active = inhibition above about 30%
FBA Mtb inh = Mtb fructose-bisphosphate aldolase inhibition; AID 588726; inhibition, % at 1 µM; purified M. tuberculosis FBA, fluorescence read-out; hit rate 2.3% among 360,000
Target sequence (P9WQA3 whole entry, looked up): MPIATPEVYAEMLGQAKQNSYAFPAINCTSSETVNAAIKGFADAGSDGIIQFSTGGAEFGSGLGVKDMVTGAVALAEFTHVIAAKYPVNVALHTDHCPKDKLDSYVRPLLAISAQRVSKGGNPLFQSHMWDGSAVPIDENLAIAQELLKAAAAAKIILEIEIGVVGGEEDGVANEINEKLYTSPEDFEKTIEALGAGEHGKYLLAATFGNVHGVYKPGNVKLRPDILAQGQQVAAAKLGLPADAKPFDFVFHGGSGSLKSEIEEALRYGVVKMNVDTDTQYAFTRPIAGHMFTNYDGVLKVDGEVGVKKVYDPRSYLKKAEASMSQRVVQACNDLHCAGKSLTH
RecA intein inh = blocks M. tuberculosis RecA intein splicing. P9WHJ3. cell-free RecA intein splicing, fluorescence. inhibition, % (test concentration not listed). hit rate 0.75% among 290,000. AID 2221; in the data active = inhibition above about 30%
Mtb betalactam = beta-lactam sensitization of Mtb H37Rv; M. tuberculosis H37Rv growth with meropenem, percent inhibition; inhibition, % at 25 µM; AID 434955; hit rate 0.27% among 330,000; call rule not given here;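 also: growth measured after seven days incubation then overnight dye step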
Mtb FBA confirm = confirmation of M. tuberculosis fructose-bisphosphate aldolase inhibitors; shares compounds with FBA Mtb inh; AID 651616; purified M. tuberculosis FBA, fluorescence read-out; inhibition, % at 1 µM; hit rate 78% among 5,600
GDH-TPI counter-2 = counter-screen for M. tuberculosis FBA inhibitors: GDH-TPI coupled enzyme inhibition. shares compounds with FBA Mtb inh. GDH-TPI coupled enzyme counterscreen, fluorescence. inhibition, % at 1 µM. hit rate 81% among 5,600; in the data active = inhibition above about 10%
GDH-TPI DR = counter-screen for M. tuberculosis FBA inhibitors: GDH-TPI dose response | shares compounds with FBA Mtb inh | GDH-TPI coupled enzyme assay, fluorescence, artifact counterscreen | IC50, µM | hit rate 79% among 170 | AID 652145; call rule not given here
A number is an active result; i = inactive; nt = no result shown; + = active, no number; ! = repeats disagree. Rule as the data show it, unless noted: active = inhibition above about 27%; inactive = the rest.

SMILES | CCHFV vOTU inh | GDH-TPI counter-1 | FBA Mtb inh | RecA intein inh | Mtb betalactam | Mtb FBA confirm | GDH-TPI counter-2 | others
c1ccc(-c2c[nH]c3ccc(OCc4ccc5ccccc5n4)c(-c4ccccc4)c23)cc1 | i | nt | nt | nt | nt | nt | nt
COCCCNC(=O)C[C@H]1C[C@@]2(C(=O)OC)C(=C[C@H](COCc3ccccc3)O[C@@H]2C)N(Cc2ccco2)C1=O | i | nt | nt | nt | nt | nt | nt
CC(C)c1nc2oc3c(NCC4CCCO4)ncnc3c2c2c1CCC2 (stereo unspecified) | i | i | 57 | i | i | 181 | 151
CCCc1cc(=O)oc2cc(C)cc(OCC(=O)NC3CC3)c12 | i | i | 93 | i | i | i | i
CN(C)c1ccc(NC(=O)c2cc3c(=O)n4ccccc4nc3n2C)cc1 | i | i | i | i | i | nt | nt
C=CCN(CC#CC(=C)C)Cc1ccccc1 | i | nt | nt | nt | nt | nt | nt
CCCc1cc(CCC)n2nc(N)nc2n1 | i | i | 31.9 | nt | nt | + | 178.8
O=C(N/C(=C\c1cccc([N+](=O)[O-])c1)C(=O)N1CCOCC1)c1ccco1 | i | i | 65 | i | i | 176 | 142
COC(=O)[C@H]1C[C@@]2(N3CCCC3)c3ccccc3N(C(=O)OC(C)(C)C)[C@H]2N1C(=O)OC(C)(C)C | i | nt | nt | nt | nt | nt | nt
N#CCOc1ccc2oc(-c3ccco3)cc(=O)c2c1 | nt | nt | nt | nt | i | nt | nt
O=C(O)c1ccc(N/N=C/c2cccc(C(F)(F)F)c2)cc1 | i | i | i | i | i | nt | nt
NC(=O)C1CCN(C(=O)COc2ccc3c4c(c(=O)oc3c2)CCCC4)CC1 | i | i | 79 | i | i | 166 | 136
CCOc1c2ccc(C(=O)N[C@H](C)C3CCCCC3)cc2nn1CCOC | i | i | 105.6 | i | i | 77.7 | 67.7
CC1CC(C)CN(C(=O)Cn2c(SCC(=O)N3CCc4ccccc4C3)nc3ccccc32)C1 (stereo unspecified) | i | i | 48 | i | i | 69 | 49
C=C(C)Cn1c2ccc(NC(=S)NCc3ccccc3F)cc2c(=O)n1C | i | i | 36.0 | nt | nt | 147.8 | 105.8
O=C(NCCCN1CCOCC1)c1cc(-c2ccc(Cl)s2)nc2ccccc12 | i | i | 63.8 | i | i | 172.2 | 145.2
CC(=O)N1CCc2cc(S(=O)(=O)NC3CCN(C(=O)CCl)CC3)ccc21 | i | nt | nt | nt | nt | nt | nt
CCOc1c2ccc(C(=O)NCc3ccco3)cc2nn1CCOC | i | i | 39.2 | i | i | + | +
CCOc1ccc(C(NC(=O)CC)c2c(O)ccc3ccccc23)cc1 (stereo unspecified) | i | i | i | i | i | nt | nt
COc1ccc(CCNC(=O)c2cc3c(=O)n4cccc(C)c4nc3n(Cc3ccco3)c2=N)cc1OC | i | i | i | i | i | nt | nt
COC(=O)C1=C(C)NC2=C(C(=O)CCC2)C1c1cn(Cc2ccc(Cl)cc2Cl)nc1-c1ccccc1 (stereo unspecified) | i | i | i | i | i | nt | nt
O=C(COc1ccc2ccc(=O)oc2c1)NC1CCCCC1 | i | 32 | 32 | nt | i | 105 | 74
Nc1cccc(-c2cn3cccnc3n2)c1 | i | i | i | i | i | nt | nt
COc1ccc2c(c1)CCc1cc(C(=O)N3CCN(c4ccc(N5CCOCC5)nn4)CC3)sc1-2 | nt | 34 | 41 | i | i | + | 195
CCOC(=O)N1CCN(C(=O)c2cc(-c3ccc(OCC)cc3)nc3ccccc23)CC1 | i | i | 77 | i | i | 103 | 71
SMILES | CCHFV vOTU inh | GDH-TPI counter-1 | FBA Mtb inh | RecA intein inh | Mtb betalactam | Mtb FBA confirm | GDH-TPI counter-2 | others
O=C(O)c1cccc(Nc2ncnc3ccccc23)c1 | i | i | 49 | i | i | 83 | 78
COc1ccc2cc(C(=O)C3CCCN(Cc4cnc(C)s4)C3)ccc2c1 (stereo unspecified) | i | i | 40.8 | i | i | + | +
COc1cccc2[nH]c(=O)c(-c3ccccc3)cc12 | i | i | 71.2 | i | i | 46.6 | 38.6
Cc1ccc2oc(=O)c3cc(C(=O)NCCN4CCc5ccccc5C4)sc3c2c1 | i | i | i | i | i | nt | nt
Cc1cc(=O)oc2cc(OCC(=O)NC3CCCC3)ccc12 | i | i | i | nt | i | nt | nt
Cc1ccc(NC(=O)CN2CCN(c3nc(-c4ccccc4)cs3)CC2)cc1C | i | nt | nt | nt | nt | nt | nt
CCC(C)N(C(=O)c1ccc(CNC(=O)c2cccc(Br)c2)cc1)C(C)CC (stereo unspecified) | i | nt | nt | nt | nt | nt | nt
COc1ccc(COc2cc(-c3cccc(OC)c3)nc3ccc(NC(=O)C(C)C)cc23)cc1 | i | i | 42.9 | i | i | 87.3 | 71.1
COc1cc2cc(CN(Cc3cccnc3)C(=O)NCc3ccccc3)c(=O)[nH]c2cc1OC | i | i | 32.4 | i | i | i | 19.7
Cc1oc2c(CN3CCOCC3)c(O)ccc2c(=O)c1-c1ccccc1 | i | i | 97.8 | i | i | + | +
CCCCOc1ccc(C(=O)NC2CCCCN(Cc3ccccc3C)C2=O)cc1 (stereo unspecified) | i | nt | nt | nt | nt | nt | nt
CCn1cc(C(=O)O)c(=O)c2cc(F)c(N3CCN(S(=O)(=O)c4ccc(NC(C)=O)cc4)CC3)cc21 | i | i | 50.4 | i | i | i | i
O=C1[C@@H](CCc2ccccc2)[C@@H]2c3cc4ccccc4cc3C=NN2[C@@H]2c3cc4ccccc4cc3C=NN12 | i | nt | nt | nt | nt | nt | nt
C[C@@H](C(=O)NCCc1ccccc1)N1C(=O)N2CCc3c([nH]c4ccccc34)[C@@]2(C)C1=O | i | i | i | nt | i | nt | nt
Cc1ccc(-c2nnc(SCC(=O)Nc3ccc4c(c3)OCCO4)n2-c2ccc(C)cc2)cc1 | i | nt | nt | nt | nt | nt | nt
Cc1ccccc1Cn1cc(CN2[C@H](C)COc3cc(Br)ccc3S2(=O)=O)nn1 | i | nt | nt | nt | nt | nt | nt
C=C(Cl)COc1ccc2c(C)cc(=O)oc2c1 | i | i | i | i | i | nt | nt
C[C@H](O)[C@@H]1C(=O)N2CCc3c([nH]c4c(-c5ccc6c(c5)OCO6)cccc34)[C@@H]2C[C@@H]1N(C)C(=O)Nc1ccccc1 | i | nt | nt | nt | nt | nt | nt
Cc1ccc2nc(-c3ccc(NC(=O)COC(=O)c4ccc(=O)[nH]c4)cc3)sc2c1 | i | i | 39 | i | i | 39 | 30
Cc1cc(=O)oc2cc(OC(C)C)ccc12 | i | i | 73 | i | i | + | 178
O=C1OCC2=C1C(c1ccc(F)cc1)c1cc3c(cc1N2)OCCO3 (stereo unspecified) | i | 37 | 74 | nt | nt | + | 137
Cc1nn2c(=O)c(NC(=O)c3ccc(Cl)cc3)cnc2s1 | i | i | 65 | i | i | 44 | 28
COc1ccc(C2Nc3ccccc3C(=O)N2c2ccccc2)cc1COc1ccccn1 (stereo unspecified) | i | i | 90.4 | i | i | 89.7 | 75.1
O=C(NCCCN1CCOCC1)c1cc2c([nH]c3ccccc32)c(-c2cccc(Br)c2)n1 | i | i | i | i | i | nt | nt
CCC(=O)N1CCc2cc(Br)c(S(=O)(=O)NCCCN(C)Cc3ccccc3)cc21 | i | nt | nt | nt | nt | nt | nt

Source: PubChem
